Measured values: PubChem BioAssay
Where “and” joins values, the source holds several entries; their conditions need not be identical. Equal entries are not always repeated. Records with an inconclusive call do not appear. Calls of active or inactive are those of the source. Unless noted, cut-off not given; nearly all actives show AC50 up to about 26 µM.

Columns and labels:
[1] = kinase inhibitors against Plasmodium liver-stage infection, cell-based, known kinase inhibitor set, luminescence, hepatoma host viability (AID 624392; call rule not given here;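 further: infected cells incubated roughly two days before readout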); conditions: Plasmodium liver stage in hepatoma cells, luciferase luminescence, concentration not given here; liver cell % of control: measured here: host liver cell viability; parasite % of control: stronger effect = lower value
[2] = growth inhibition of DIPG glioma cells, dose response, cell-based, SU-DIPG-XVII, MIPE5.0, CellTiter-Glo, qHTS (AID 1347060); conditions: SU-DIPG-XVII viability, CellTiter-Glo ATP luminescence;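 on AC50: cells exposed to compound for 48 hours before viability readout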
[3] = growth inhibition of DIPG glioma cells, dose response, cell-based, SU-DIPG-XIII, MIPE4.0, CellTiter-Glo, qHTS (AID 1347061; cut-off not given, nearly all actives have AC50 up to about 37 µM;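 further: cells exposed to compound for 48 hours before readout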); conditions: SU-DIPG-XIII viability, CellTiter-Glo ATP luminescence
[4] = growth inhibition of DIPG glioma cells, dose response, cell-based, JHH-DIPG-1, MIPE4.0, CellTiter-Glo, qHTS (AID 1347062; cut-off not given, nearly all actives have AC50 up to about 27 µM;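 on AC50: cells exposed to compound for two days before readout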); conditions: JHH-DIPG-1 viability, CellTiter-Glo ATP luminescence
[5] = growth inhibition of DIPG glioma cells, dose response, cell-based, SU-DIPG-IV, MIPE4.0, CellTiter-Glo, qHTS (AID 1347063; cut-off not given, nearly all actives have AC50 up to about 30 µM;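 further: compound exposure lasted 48 hours before the viability readout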); conditions: SU-DIPG-IV viability, CellTiter-Glo ATP luminescence
[6] = growth inhibition of DIPG glioma cells, dose response, cell-based, SU-DIPG-XIII, MIPE5.0, CellTiter-Glo, qHTS (AID 1347064; cut-off not given, nearly all actives have AC50 up to about 23 µM;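 on AC50: cells exposed to compound for 48 hours before the viability read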); conditions: SU-DIPG-XIII viability, CellTiter-Glo ATP luminescence
[7] = viability loss in pontine glioma line – cell-based, SU-DIPG-XXV, MIPE5.0, CellTiter-Glo, qHTS, dose response (AID 1347065); conditions: CellTiter-Glo ATP luminescence;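 further: cells exposed to compound for 48 hours before ATP readout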
[8] = SU-DIPG-VI glioma cell viability, MIPE4.0 library, CellTiter-Glo luminescence, qHTS (AID 1347066; cut-off not given, nearly all actives have AC50 up to about 30 µM;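 further: cells exposed to compound for 48 hours before readout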); conditions: CellTiter-Glo ATP luminescence
[9] = JHH-DIPG-1 glioma cell viability, MIPE5.0 library, CellTiter-Glo luminescence, qHTS (AID 1347067); conditions: JHH-DIPG-1 glioma viability, CellTiter-Glo ATP luminescence;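 further: cells exposed to compound for 48 hours before readout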
[10] = SU-DIPG-XXV glioma cell viability, MIPE5.0 library, qHTS (AID 1347068; cut-off not given, nearly all actives have IC50 up to about 30 µM;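 on IC50: cells exposed to compound for 48 hours before viability readout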)
[11] = modifiers of HSF1 nuclear foci, imaging, Selleck Cancer Library (AID 1347162; in the data active means plate-normalised HSF1 focus index below about 0.46); conditions: human cells, at 10 µM; SSMD: measured here: HSF1 foci SSMD mean; cell count: measured here: cell number; plate-normalised HSF1 focus index: stronger effect = lower value
[12] = sensitizers of A549 cells to miR-34 induction, primary screen, imaging, A549 dox-inducible miR-34, nuclei and caspase counts (AID 1347080;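 active means compounds whose cell count with miR-34 switched on is under 0.7 times the count with it off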); conditions: A549 miR-34 inducible, Hoechst nuclei count, 48 h
[13] = survival rescue of mitochondrial mutant cells in low glucose, primary screen, MELAS cybrids, Rieske KO mouse fibroblasts, CellTiter-Glo (AID 1508586;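 active means mean z-score across replicates of 1.96 or higher in either the MELAS or the Rieske mutant cell line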;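 further: z relative to plate mean and SD of compound and empty wells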)
[14] = circadian clock period modulators, cell-based, LOPAC library, luminescence reporter (AID 2774; call rule not given here;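 further: values are relative to mean of DMSO wells on each plate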); conditions: circadian reporter cells, at 7 µM, actives lie on both sides
[15] = tested on: Hepatitis C virus NS3 helicase; experiment: HCV NS3 helicase inhibitors, primary screen, biochemical, fluorescence polarization, LOPAC1280 library (AID 687035; in the data active means inhibition above about 37%); conditions: Purified HCV NS3 helicase, Cy5-dT15 ssDNA binding fluorescence polarization; stronger effect = higher value; concentration not given here
[16] = Cy5 fluorescence quenching or enhancement artefacts, artefact control for HCV NS3 helicase inhibitor project, biochemical, LOPAC1280 (AID 687037; call rule not given here); conditions: Cy5-DNA-NS3h complex fluorescence interference counterscreen
[17] = tested on: Aerobactin synthetase IucA (Klebsiella pneumoniae, hypervirulent); experiment: IucA enzyme inhibition, biochemical, LOPAC library, absorbance readout (AID 1346212; call rule not given here;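 further: 100% = no compound wells and 0% = no enzyme wells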); conditions: IucA enzyme assay, absorbance (OD) readout; stronger effect = lower value;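 tested at 8 µM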
[18] = stronger effect = lower value, cell number ratio, induced over uninduced
[19] = measured here: relative caspase fold change +Dox/-Dox
[20] = measured here: total cells with miR-34 induction, stronger effect = lower value
[21] = measured here: total cells without miR-34 induction
[22] = MELAS cybrid survival, CellTiter-Glo 48 h, stronger effect = higher value
[23] = Rieske KO mouse fibroblast survival, CellTiter-Glo 72 h

Cc1ccccc1-n1c(Cn2cnc3c(N)ncnc32)nc2cccc(C)c2c1=O
2.3: SSMD [11]
active: AC50 [3] 4.18 µM | AC50 [4] 1.32 µM | AC50 [5] 0.105 µM | AC50 [8] 0.743 µM
91.8% and 81.8% and 99.4%: liver cell % of control [1]
inactive: parasite % of control [1] 49.6% and 56.6% and 61.4% | outcome [2] | outcome [6] | outcome [7] | outcome [9] | outcome [10] | plate-normalised HSF1 focus index [11] 1.12
6650: cell count [11]

COC12C(COC(N)=O)C3=C(C(=O)C(C)=C(N)C3=O)N1CC1C2N1C (stereo not drawn)
active: AC50 [2] 1.48 µM

CSCC[C@@H](NC(=O)[C@@H](Cc1ccccc1)NC(=O)CNC(=O)CNC(=O)[C@@H](N)Cc1ccc(O)cc1)C(=O)O
inactive: outcome [2] | outcome [3] | outcome [4] | outcome [5] | outcome [6] | outcome [7] | outcome [9] | outcome [10]

O=C(Oc1ccc([N+](=O)[O-])cc1)N1CCN(Cc2cccc(Oc3ccccc3)c2)CC1
active: AC50 [3] 11.8 µM
inactive: outcome [2] | outcome [4] | outcome [6] | outcome [7] | outcome [8] | outcome [9]

CC1(C)CC(O)CC(C)(C)N1O
7440: cell count [12, 20]
-0.223: z-score [13, 23]
0.416: fold change [12, 19]
7670: cell count [12, 21]
inactive: outcome [2] | outcome [3] | outcome [4] | outcome [5] | outcome [6] | outcome [7] | outcome [8] | outcome [9] | outcome [10] | fold change [12, 18] 0.97 | z-score [13, 22] -0.227

Cc1ccccc1-n1c(Cn2ncc3c(N)ncnc32)nc2cccc(C)c2c1=O
0.957: z-score [13, 23]
0.968: fold change [12, 19]
8570: cell count [12, 20]
inactive: outcome [2] | outcome [3] | outcome [6] | outcome [7] | outcome [9] | outcome [10] | fold change [12, 18] 0.903 | z-score [13, 22] -0.332
9490: cell count [12, 21]

C/C(=C\c1csc(C)n1)[C@@H]1C[C@@H]2O[C@@H]2CCC[C@H](C)[C@H](O)[C@@H](C)C(=O)C(C)(C)[C@@H](O)CC(=O)O1
active: AC50 [2] 0.00662 µM | AC50 [7] 0.00934 µM
inactive: outcome [3] | outcome [6] | outcome [8]

Cc1[nH]nc2ccc(-c3cncc(OC[C@@H](N)Cc4c[nH]c5ccccc45)c3)cc12
active: AC50 [2] 0.833 µM | AC50 [3] 4.69 µM | AC50 [4] 0.59 µM | AC50 [5] 3.72 µM | AC50 [6] 0.742 µM | AC50 [7] 0.742 µM | AC50 [8] 14.8 µM | AC50 [9] 0.525 µM | IC50 [10] 1.86 µM

O=C(O)c1cc[c]([Hg][Cl])cc1
active: remaining activity [17] -1.2%
inactive: period change [14] 0.155 h | inhibition [15] -5% | fluorescence ratio (interference) [16] 1

CN[C@@H]1Cc2cccc3[nH]c(=O)n(c23)C1
inactive: outcome [2] | outcome [3] | outcome [4] | outcome [6] | outcome [7] | outcome [8] | outcome [9] | outcome [10]
